The values that follow come from PubChem BioAssay (NCATS).

Each structure is given as a SMILES string. Records with an inconclusive call do not appear. Where a call stands in place of a potency, no number is given. Activity calls are given as the source filed them. The call rests on the fitted dose curve; in most records, active means well fitted cell-killing curve with a large enough effect; inconclusive means small, poorly fitted or top-dose-only effect; inactive means flat fitted curve, though single readings scatter.
Potency means the concentration at half of the fitted maximal effect.

The assay in a line: Cell Viability - LYMP1-002 - Assay at 40 hr (AID 994). Further: nearly all actives have a fitted effect of over 60% in size. Conditions: LYMP1-002 lymphoblastoid cell viability; series mostly up to 92.2 µM. From the text:
NIH Chemical Genomics Center [NCGC]
NIH Molecular Libraries Screening Centers Network [MLSCN]
National Institutes of Environmental Health Sciences [NIEHS]
National Toxicology Program [NTP]
We have developed a 1536-well cell-based assay for quantitative high throughput screening (qHTS) against a number of cell lines to determine in vitro cytotoxicity of small molecules. This particular assay uses a human lymphoblastoid cell line (LYMP1-002) purchased from Coriell Institute for Medical Research.
NCGC Assay Protocol Summary:
The CellTiter-Glo luminescent cell viability assay (Promega) is a homogeneous method to measure the number of viable cells in culture. The end point readout of this assay is based on quantitation of intracellular ATP, an indicator of metabolic activity, using the luciferase reaction. Luciferase catalyzes the oxidation of beetle Luciferin to oxyluciferin and light in the presence of ATP. The luminescent signal is proportional to amount of ATP present.
Using the CellTiter-Glo luminescent cell viability assay, the amount of cellular ATP was measured in the lymphoblastoid cell line with complete culture medium following compound treatment for 40 hours. The assay was performed in opaque white Kalypsys 1536-well plates. In the screen, tetraoctylammonium bromide was used as positive control. Library compounds were measured for their ability to cause acute toxicity in the cell line, as reflected by a decrease in intracellular ATP levels, in a concentration-dependent manner. […] AC50 values were determined from concentration-response data modeled with the standard Hill equation.
qHTS protocol for CellTiter Glo lymphoblastoid cellular assay
[Step] [Parameter] [Value] [Description]
1. Reagent; 5 uL; 2500 lymphoblastoid cells/well
2. Time; 5 hr; 37 C incubation
4. Controls; 23 nL; Tetraoctylammonium bromide 6.4pM to 92 uM
5. Time; 40 hr; 37 C incubation
6. Reagent; 5 uL; CellTiter Glo reagent
7. Time; 30 min; Room Temperature
8. Detection; Luminescence; Viewlux plate reader
Keywords: cell viability, cytotoxicity, lymphoblastoid cell line, luminescence, NTPHTS, NTPHTS_NCGC, NIEHS, DSSTox, MLSMR, MLSCN, NIH Roadmap, qHTS, NCGC
In the case of `CCNC(=S)NCC`, the Potency entry is “inactive”.
The entry for `CCCCCCCC/C=C\CCCCCCCC(=O)N(CCO)CCO` is “inactive”.
For `CCOc1ccc2nc(N)sc2c1` the value was “inactive”; for `c1c[nH]cn1`, “inactive”.
For `CCCCCCCCOc1ccc(C(=O)O)cc1` the value was “inactive”; for `Nc1ccc(-c2ccc(N)c(O)c2)cc1O`, “inactive”.
On to `NC(=O)Nc1nc2ccccc2[nH]1`, for which the Potency result is “inactive”.
Take `COc1cc(-c2ccc(N=C=O)c(OC)c2)ccc1N=C=O`: the Potency result is “inactive”.
In the case of `O=C(O)/C=C/c1ccc(/C=C/C(=O)O)cc1`, the Potency entry is “inactive”.
The entry for `O=C(OCc1ccccc1)c1ccccc1O` is “inactive”; for `CC1=C(/C=C/C(C)=C/C=C/C(C)=C/C=O)C(C)(C)CCC1` it is 50.1 µM (active).
The entry for `CC(C)S` is “inactive”; for `OC1CCCCC1` it is “inactive”.
The figure for `C=CC(=O)OCCCCCCOC(=O)C=C` is 39.8 µM (active); for `O=C1OC(=O)c2ccccc21` it is “inactive”.
For `Nc1cnn([C@@H]2O[C@H](CO)[C@@H](O)[C@H]2O)c(=O)n1`, the Potency entry was “inactive”.
For `c1ccc2ncccc2c1` the value was “inactive”; for `Cc1cccnc1`, “inactive”; for `CC(/C=C/C=C(C)/C=C/C(=O)O)=C\C=C\C=C(C)\C=C\C=C(C)\C=C\C(=O)O`, “inactive”.
As for `Nc1ccc2c(c1)C(=O)c1ccccc1C2=O`, the Potency result was “inactive”.
In the case of `C=Cc1cccc(C)c1`, the Potency result was “inactive”.
For `Oc1c(Cl)cc(Cl)c(Cl)c1Cl`, the Potency result was “inactive”.
Turning to `CCCCCCCCC1CO1` (stereo not given), the Potency result was “inactive”.
The entry for `C=C(C#N)C(=O)OCC` is “inactive”; for `CC(=O)Nc1cccc(C)c1` it is “inactive”.
For `CCCCC(CC)COC(=O)COc1ccc(Cl)cc1Cl` (stereo not given) the value was “inactive”; for `c1ccc(Nc2cccc3ccccc23)cc1`, “inactive”; for `CCCCC(CC)COCCCN` (stereo not given), “inactive”.
With `c1ccncc1`, the Potency result is “inactive”.
For `Nc1ccc(N=Nc2ccccc2)c(N)c1` the value was “inactive”; for `Oc1cc2c(cc1O)[C@H]1c3ccc(O)c(O)c3OC[C@@]1(O)C2`, 50.1 µM (active).
The entry for `CCCCNCC` is “inactive”; for `O=C1c2ccccc2C(=O)C1(O)O` it is “inactive”; for `CC(C)COC(=O)COc1cc(Cl)c(Cl)cc1Cl` it is “inactive”.
For `CC(C)OCC1CO1` (stereo not given) the value was “inactive”; for `CCOC(=O)C1OC1c1ccccc1` (stereo not given), “inactive”.
Consider `Oc1cc(Cl)cc(Cl)c1Cl`, for which the Potency entry is “inactive”.
For `Cc1c(N)cccc1Cl` the value was “inactive”; for `CCC(Cl)CC(Cl)C(Cl)C(Cl)C(Cl)C(C)Cl` (stereo not given), “inactive”; for `C1CCCNCC1`, “inactive”.
